# Records with an inconclusive call do not appear. Where a call stands in place of a potency, no number is given. Values without a mark were called inactive. Calls of active or inactive are those of the source. Calls follow the shape of the full dose curve.
# Target: 5-hydroxytryptamine receptor 2A (Homo sapiens) (UniProt P28223)
# Assay: 5-hydroxytryptamine receptor 2A (HTR2A) small molecule antagonists, cell-based qHTS assay (AID 1963586); also: nearly all actives have a fitted effect of over 45% in size
# Conditions: HTR2A-CHO cells, DOI-induced calcium flux, fluorescence; series mostly up to 61.5 µM
# From the text: National Center for Advancing Translational Sciences [NCATS]
# Division of Preclinical Innovation [DPI]
# U.S. Environmental Protection Agency [EPA]
# National Institutes of Environmental Health Sciences [NIEHS]
# National Toxicology Program [NTP]
# U.S. Food and Drug Administration [FDA]
# The HTR2A receptor is a subtype of the 5-HT2 receptor that belongs to the serotonin receptor family and is a G protein-coupled receptor (GPCR). The HTR2A-CHO cell line stably expressing human 5-hydroxytryptamine receptor 2A (HTR2A) can be used for screening antagonists of interactions between 5-HT2 and its ligands. The HTR2A-CHO calcium flux assay is a homogeneous fluorescence-based assay for detecting the intracellular calcium level using FDSS kinetic plate reader system.
# Tox21 Assay Protocol Summary:
# HTR2A-CHO cells were dispensed at 2000 cells/3uL/well in 1536-well black-clear bottom plates using a Multidrop Dispenser. After the assay plates were incubated at a 37 C/5% CO2 incubator for 18 h, 3 uL of Dye Loading Buffer was transferred to the assay plate by a Flying Reagent Dispenser. The assay plates were incubated at 37 C for 1h. For antagonist mode, 23 nL of compounds dissolved in DMSO, positive controls or DMSO only was transferred to the assay plate by a pin tool. After 5 min incubation at room temperature, 1.5 uL of 4-Iodo-2,5-dimethoxy-alpha-methylbenzeneethanamine hydrochloride (DOI) at 4nM was added to each well. The fluorescence intensity in the plates was measured using FDSS 7000EX kinetic plate reader for 3 min at 1 sec intervals.
# Potency is read from the fitted curve at half-maximal effect.
# Sequence of 5-hydroxytryptamine receptor 2A (Homo sapiens) (P28223 whole entry, looked up): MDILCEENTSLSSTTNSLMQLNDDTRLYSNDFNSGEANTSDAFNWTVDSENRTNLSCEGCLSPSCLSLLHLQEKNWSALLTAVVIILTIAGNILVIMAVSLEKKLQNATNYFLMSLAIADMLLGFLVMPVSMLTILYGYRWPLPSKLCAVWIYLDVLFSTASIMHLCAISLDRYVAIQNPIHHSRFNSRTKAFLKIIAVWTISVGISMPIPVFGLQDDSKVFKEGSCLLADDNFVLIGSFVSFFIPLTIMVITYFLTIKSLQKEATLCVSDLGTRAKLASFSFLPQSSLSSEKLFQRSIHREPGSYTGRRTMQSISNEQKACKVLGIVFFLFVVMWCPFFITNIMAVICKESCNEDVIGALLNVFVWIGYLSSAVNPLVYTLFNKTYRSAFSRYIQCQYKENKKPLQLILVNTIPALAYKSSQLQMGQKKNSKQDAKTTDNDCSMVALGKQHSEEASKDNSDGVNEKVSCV
Compound,Potency,"activity, negative = inhibition"
Nc1cccnc1N,inactive,
c1ccc(-c2ccccn2)nc1,inactive,
CCCCOc1ccc(CC(=O)NO)cc1,inactive,
COc1ccc2ccccc2c1,33.4 µM (active),
Cc1cc2nc(N)sc2cc1C,inactive,
CCOC(=O)NCCOc1ccc(Oc2ccccc2)cc1,inactive,
O=C1OC(=O)c2cc(Oc3ccc4c(c3)C(=O)OC4=O)ccc21,inactive,
CCCCc1ccc2nc(NC(=O)OC)[nH]c2c1,inactive,
O=C(O)c1ccc(-n2nc(-c3ccccc3O)nc2-c2ccccc2O)cc1,inactive,
CCCNC(C)C(=O)Nc1c(C)csc1C(=O)OC (stereo not given),inactive,
Cc1nc(-c2ccccn2)ncc1C(=O)Nn1cc(C)c2cc(F)ccc21,inactive,
C=CC(C)=CCC=C(C)C,inactive,
CCOC(=O)c1ccc(N(C)C)cc1,inactive,
CCCCCCOc1ccc(O)cc1,inactive,
CCCc1ccc(OCC(=O)N2CCN(C(=O)COc3ccc(CCC)cc3OC)CC2)c(OC)c1,inactive,
CCOC(=O)COC(=O)c1cc(Oc2ccc(C(F)(F)F)cc2Cl)ccc1[N+](=O)[O-],inactive,
BrCc1cccc(Oc2ccccc2)c1,inactive,
CCC(C)c1cc(C(C)(C)C)c(O)c(C(C)(C)C)c1 (stereo not given),inactive,
O=Cc1ccccc1Cl,inactive,
O=c1[nH][nH]c2ccccc12,inactive,

Compound,Potency,"activity, negative = inhibition"
Cc1ccc(N)cc1O,inactive,
CC(C)(N)C#N,inactive,
CCCCCOC(=O)CCCCC,inactive,
COc1cc2ncnc(Nc3cccc(Cl)c3)c2cc1OC,,2.95% [at 12.7 µM]
CC1CC(=O)NN=C1c1ccc(NCC(C)(C)NCC(O)COc2cc(Cl)ccc2C#N)cc1 (stereo not given),inactive,
N#CCCN(CCO)CCO,inactive,
O=C(C(=O)c1ccc(Br)cc1)c1ccc(Br)cc1,,10.2% [at 12.7 µM]
CCCCCCCCCCC=O,inactive,
Cc1ccc(Nc2nccc(N(C)c3ccc4c(C)n(C)nc4c3)n2)cc1S(N)(=O)=O,inactive,
CCN(CC)c1ccc2c(-c3ccccc3C(=O)O)c3ccc(=[N+](CC)CC)cc-3oc2c1,inactive,
S=c1[nH]c2ccccc2s1,inactive,
CCCN(CCc1cccs1)[C@H]1CCc2c(O)cccc2C1,0.365 µM (active),
CCN(C)C(=O)Oc1cccc([C@H](C)N(C)C)c1,inactive,
CC/C=C\CCCCCCCCCCOC(C)=O,inactive,
O=C(O)CCCCCCCCCCCBr,inactive,
COC(OC)(C(=O)c1ccccc1)c1ccccc1,inactive,
CCOc1ccc2[nH]cc(C(=O)NCc3ccccc3)c(=O)c2n1,inactive,
C=C[C@](C)(O)CC[C@@H]1[C@@]2(C)CCCC(C)(C)[C@@H]2CC[C@@]1(C)O,inactive,
CC(C)(C)c1csc(-c2cc3cc(OCc4ccccc4CC(=O)O)ccc3o2)n1,inactive,
Cc1coc2ccccc2c1=O,inactive,
